Active and inactive are the calls of the source. A call without a number means that no potency is given here. Calls come from the whole dose curve; as a rule, active = well fitted activation curve with a large enough effect in the repeat runs; inconclusive = weak or mixed curves; inactive = flat fitted curve, though single readings scatter.
Potency is the fitted concentration of half-maximal effect.

The assay is described as follows: A CellTox Green Cytotoxicity Assay to monitor cytotoxicity in HEK293 cells - 0 hour (AID 1224869). Note: nearly all actives have a fitted effect of over 50% in size. The note with it: CellTox Green fluorescence; series mostly up to 76.8 µM. From the text: National Center for Advancing Translational Sciences [NCATS]
NIH Chemical Genomics Center [NCGC]
U.S. Environmental Protection Agency [EPA]
National Institutes of Environmental Health Sciences [NIEHS]
National Toxicology Program [NTP]
Cell-based models are critical for drug discovery. Determining the natural cytotoxic effects resulting from test compounds is an essential research activity. A CellTox Green Cytotoxicity Assay to monitor cytotoxicity in real time of continues cell culture during 40 hours of the compound treatment was used to screen Tox21 10K library compounds in Hek293 cells. CellTox Green Cytotoxicity Assay is a nonlytic, homogeneous, biofluorescent method to measure cytotoxicity in cell culture after experimental manipulation. The assay system uses a proprietary asymmetric cyanine dye that is excluded from viable cells but preferentially stains the dead cell's DNA. […] Viable cells produce no appreciable increases in fluorescence. Therefore, the fluorescence signal produced by the binding interaction with dead cell DNA is proportional to cytotoxicity.
The mixture of Hek293 cell suspension and reagents were dispensed at 600cells/6 ul/well in 1536-well tissue culture treated black solid bottom plates using a Multidrop dispenser. After the assay plates were incubated at a 37 C/5% CO2 incubator for 5 hours, 23 nL of compounds dissolved in DMSO, positive and negative controls was transferred to the assay plate by a pintool work station. The plates were incubated at 37 C for 40 hours. The fluorescence intensity were measured at 0h, 8h, 16h, 24h, 32h and 40h time points using ViewLux plate reader during compound treatment.
Turning to `O=C(OCCOCCOCCOC(=O)c1ccccc1)c1ccccc1`, the Potency entry was “inactive”.
As for `CCc1c(C)[nH]c2c1C(=O)C(CN1CCOCC1)CC2` (stereo not given), the entry is “inactive”.
As for `COC(=O)c1cc(Cl)ccc1[N+](=O)[O-]`, the entry is “inactive”; as for `O=C(O)c1cccc(C(=O)O)c1C(=O)O`, “inactive”.
Turning to `CCn1nc(Cc2ccccc2)cc1C1CCN(C[C@H]2C[C@H](N(C)[C@@H](C(=O)O)C(C)C)C[C@@H]2c2cccc(F)c2)CC1`, the Potency result is “inactive”.
As to `OCCOc1cccc(OCCO)c1`, the Potency entry is “inactive”.
With `O=C(O)c1cc(C(=O)O)cc([N+](=O)[O-])c1`, the Potency result is “inactive”.
Turning to `NC(=O)c1ccccc1C(N)=O`, the Potency is 49.2 µM (active).
Next, `Clc1ccccc1-c1nc(-c2ccncc2)no1`: “inactive”.
Next, `C[C@H](CN1CCCC1)C(=O)c1ccc(C(F)(F)F)cc1`: “inactive”; `CCC(=O)O[C@@H]1C[C@H]2CC[C@]1(C)C2(C)C`: “inactive”.
Next, `N#Cc1ccc(CC(=O)c2cccc(C(F)(F)F)c2)cc1`: “inactive”; `Cc1ccc(S(=O)(=O)NC(=O)NC2CCCC2)cc1`: “inactive”.
As for `OCCCO`, the Potency entry is “inactive”.
As to `C1=COCCC1`, the Potency result was “inactive”.
Regarding `COc1ccnc2c1CCCCC2S(=O)c1nc2ccccc2[nH]1` (stereo not given), the Potency result is “inactive”.
As for `CCCc1nc(C)c2c(=O)[nH]c(-c3cc(S(=O)(=O)N4CCN(CC)CC4)ccc3OCC)nn12`, the entry is “inactive”; as for `C/C(=C\C(C)CC(C)CC(C)C)C1CC(=O)OC1=O` (stereo not given), “inactive”.
On to `C1CCN(CN2CCCCC2)CC1`, for which the Potency result is “inactive”.
On to `O=C(OC1C[C@H]2CC[C@@H](C1)[N+]21CCCC1)C(O)(c1ccccc1)c1ccccc1` (stereo not given in full), for which the Potency result was “inactive”.
Next, `O=C(O)CCc1nc2ccccc2[nH]1`: “inactive”; `CCOCCn1c(N2CCCN(C)CC2)nc2ccccc21`: “inactive”; `O=C1c2ccccc2C(=O)C1c1ccc2cc(S(=O)(=O)O)cc(S(=O)(=O)O)c2n1`: “inactive”.
As for `CCOC(OCC)OCC`, the entry is “inactive”.
`CC(O)CN` (stereo not given): the Potency entry is “inactive”.
As for `CCOC(=O)CC(O)(CC(=O)OCC)C(=O)OCC`, the entry is “inactive”; as for `O=C1C=CCCC1`, “inactive”; as for `CCCCCCCCOCCCN`, “inactive”.
On to `c1ccc(CN(Cc2ccccc2)Cc2ccccc2)cc1`, for which the Potency result is “inactive”.
`O=S(=O)(O)c1cc(Cl)c(Cl)cc1Cl`: the Potency result is “inactive”.
With `CC(O)C(C)O` (stereo not given), the Potency entry was “inactive”.
Turning to `CC(=O)S[C@H](C(=O)N[C@H]1Cc2ccccc2[C@H]2CCC[C@@H](C(=O)O)N2C1=O)C(C)C`, the Potency entry is “inactive”.
With `Nc1ccc(F)cc1F`, the Potency entry is “inactive”.
Next, `O=[N+]([O-])c1ccccc1CCO`: “inactive”.
As for `CCC(CC)C(=O)O`, the Potency entry was “inactive”.
For `OCC(O)c1ccccc1` (stereo not given), the Potency entry is “inactive”.
As for `c1ccc(CCNc2nc(-c3ccccc3)cs2)cc1`, the entry is “inactive”; as for `CCCC1CCCC(=O)O1` (stereo not given), “inactive”.
Next, `C[C@H]1C[C@H]2[C@@H]3CCC4=CC(=O)C=C[C@]4(C)[C@@]3(F)[C@@H](O)C[C@]2(C)[C@@]1(O)C(=O)COP(=O)(O)O`: “inactive”.
On to `Cc1ccc(NC=O)c(C)c1`, for which the Potency entry is “inactive”.
